Shown are actives, neighbours in structure and some others; about 19% of the full set was active somewhere.
RORgamma inh – qHTS for inhibitors of ROR gamma transcriptional activity; Nuclear receptor ROR-gamma (Mus musculus), P51450; Drosophila S2 Gal4-RORgamma UAS-luciferase reporter, 20 h; Potency, µM (titrated, usually from 53.6 µM), without a hit: at the top dose activity change, negative = inhibition, usual class: inhibitors; 310,000 tested, 5.4% active; AID 2551, 2010; note: nearly all actives have a fitted effect of over 60% in size
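Using a luciferase readout, inhibitors were identified by reduced reporter activity in Drosophila cells coexpressing a copper-inducible Gal4–ROR gamma fusion and UAS-driven Photinus luciferase, incubated 20 hr after 700 uM copper sulfate.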
TDP1 inh – qHTS Assay for Inhibitors of Tyrosyl-DNA Phosphodiesterase (TDP1); recombinant TDP1, AlphaScreen DNA substrate cleavage; Potency, µM (top dose mostly 130 µM), for the others: at the highest dose activity change, negative = inhibition, actives largely listed as inhibitors; 350,000 tested, 0.28% active; AID 485290, 2010; note: nearly all actives have a fitted effect of over 40% in size
Target sequence (Q9NUW8 whole entry, looked up): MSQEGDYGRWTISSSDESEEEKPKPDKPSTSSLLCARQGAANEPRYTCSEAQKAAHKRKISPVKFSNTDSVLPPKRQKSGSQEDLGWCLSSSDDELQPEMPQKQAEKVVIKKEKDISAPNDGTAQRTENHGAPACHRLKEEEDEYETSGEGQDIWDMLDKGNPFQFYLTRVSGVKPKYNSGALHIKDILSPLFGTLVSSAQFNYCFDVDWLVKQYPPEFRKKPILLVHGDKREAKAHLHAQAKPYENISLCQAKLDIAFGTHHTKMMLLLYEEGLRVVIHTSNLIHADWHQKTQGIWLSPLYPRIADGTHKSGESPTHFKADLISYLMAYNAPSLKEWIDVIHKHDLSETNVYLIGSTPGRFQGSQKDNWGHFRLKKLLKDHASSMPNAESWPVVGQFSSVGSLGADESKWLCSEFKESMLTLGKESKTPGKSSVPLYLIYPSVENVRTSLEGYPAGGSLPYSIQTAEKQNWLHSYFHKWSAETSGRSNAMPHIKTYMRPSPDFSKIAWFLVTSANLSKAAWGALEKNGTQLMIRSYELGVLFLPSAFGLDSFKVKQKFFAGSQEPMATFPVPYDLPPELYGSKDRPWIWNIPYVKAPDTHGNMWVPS
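AlphaScreen read-out: signal falls as enzyme removes the 3' tyrosine-FITC from a 5'-biotinylated DNA oligo (15 nM, 5 min, RT). Enzyme was E. coli-made recombinant Tdp1 at 1 nM, exposed to compound for 15 min beforehand; beads 10 ug/ml, 10 min.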
DT40 TDP1 no CPT – qHTS for Inhibitors of human tyrosyl-DNA phosphodiesterase 1 (TDP1): qHTS in cells in absence of CPT | Potency, µM (series often up to 46.2 µM), for the others: at the top dose activity change, negative = growth inhibition, actives largely listed as inhibitors | AID 686978, 2013 | 420,000 tested, 15% active | DT40 Tdp1-/- hTDP1 cells, no CPT, ATP luminescence, 48 h; note: nearly all actives have a fitted effect of over 55% in size
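Cells were dispensed at 400 per well, compounds added by pin tool, plates incubated ≥48 hr at 37 °C, then CellTiter-Glo added for 30 min at room temperature before luminescence reading. Line: DT40 Tdp1-/- complemented with hTDP1; camptothecin omitted.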
VP16 counter – VP16 counterscreen qHTS for inhibitors of ROR gamma transcriptional activity | Drosophila S2 Gal4-VP16 UAS-luciferase, luminescence, 20 h | Potency, µM (highest dose often 53.6 µM), for inactives: at the highest dose activity, negative = inhibition, most hits filed as inhibitors | 310,000 tested, 3.5% active | AID 2546, 2010;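 note: Gal4-VP16 expression switched on by copper sulfate through the metallothionein promoter; nearly all actives have a fitted effect of over 50% in size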
DT40 TDP1 CPT – qHTS for Inhibitors of human tyrosyl-DNA phosphodiesterase 1 (TDP1): qHTS in cells in presence of CPT. chicken DT40 Tdp1-/-;hTDP1 cells + 20 nM CPT, ATP luminescence, 48 h. Potency, µM (titrated, usually from 46.2 µM), for the others: top-dose activity change, negative = growth inhibition, usual class: inhibitors. 420,000 tested, 12% active. AID 686979, 2013; note: nearly all actives have a fitted effect of over 55% in size
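Chicken DT40 Tdp1-/- cells complemented with human TDP1, 400 cells/well, exposed to compounds plus 20 nM camptothecin for at least 48 h at 37 C; viability read as ATP content by CellTiter-Glo luminescence.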
Numbers without * were called inactive; [ ] = remark or other dose. Calls come from the whole dose curve; as a rule, active = well fitted curve in the direction sought with a large enough effect; inconclusive = small, poorly fitted or top-dose-only effect, or another doubt; inactive = no such curve, though single readings can be large; an effect the other way counts as inactive or inconclusive. % is set by controls: 0 for no effect and ±100 for the full control effect; potency is the fitted concentration of half-maximal effect.

Screening COc1ccc(OC)c(Nc2nc(-c3sc(NC(=O)CC(C)C)nc3C)cs2)c1 returned RORgamma inh 30.6%, TDP1 inh 10.7%, DT40 TDP1 no CPT 16.4µM*, VP16 counter -23.9% and DT40 TDP1 CPT 14.6µM*.
For CCn1c2ccccc2c2cc(NC(=O)c3cc(OC)cc(OC)c3)ccc21 the results were RORgamma inh -93.5%, TDP1 inh 1.9%, DT40 TDP1 no CPT 0.731µM*, VP16 counter inconclusive and DT40 TDP1 CPT 1.03µM*.
Screening COc1ccc(-n2cc(-c3ccccc3)c3c(N4CC(C)OC(C)C4)ncnc32)cc1 (stereo not given) returned RORgamma inh 1.9%, TDP1 inh 5.7%, DT40 TDP1 no CPT 11.6µM*, VP16 counter -6.5% and DT40 TDP1 CPT inconclusive.
Screening COc1ccc(CN(C)CC(O)COC(c2ccc(OC)cc2)c2ccc(OC)cc2)cc1 (stereo not given) returned RORgamma inh -30.9%, DT40 TDP1 no CPT 23.1µM*, VP16 counter 5.5% and DT40 TDP1 CPT inconclusive.
CCCCn1nc2cc(C(=O)NCC34CC5CC(CC(C5)C3)C4)ccc2c1OCC was read as RORgamma inh 4.8%, TDP1 inh 2.8%, DT40 TDP1 no CPT 16.4µM*, VP16 counter -19.7% and DT40 TDP1 CPT inconclusive.
Screening COc1ccc(/C=C/c2nc(C#N)c(NCCc3ccccc3)o2)cc1OC returned TDP1 inh 4.7%, DT40 TDP1 no CPT inconclusive and DT40 TDP1 CPT inconclusive.
Screening CCS(=O)(=O)Nc1ccc(Cc2ccc(NS(=O)(=O)CC)cc2)cc1 returned RORgamma inh 1.26µM*, TDP1 inh 2.2%, DT40 TDP1 no CPT inconclusive, VP16 counter inconclusive and DT40 TDP1 CPT inconclusive.
Screening O=C(Cn1c(=O)oc2cc(S(=O)(=O)NCc3ccccc3)ccc21)NCc1ccc(Cl)cc1 returned TDP1 inh -0.9%, DT40 TDP1 no CPT inconclusive and DT40 TDP1 CPT 13µM*.
Screening Cc1ccc(NC(=S)NCCN(C2CCCCC2)C2CCCC2)cc1 returned RORgamma inh 11.2µM*, TDP1 inh 2.6%, DT40 TDP1 no CPT inconclusive, VP16 counter -5.9%[10 µM] and DT40 TDP1 CPT inconclusive.
`O=C(NCC(=O)N1CCN(c2ccc(C(F)(F)F)cn2)CC1)c1ccc(Br)o1` gave TDP1 inh 0.6%, DT40 TDP1 no CPT 6.51µM* and DT40 TDP1 CPT 20.6µM*.
For C[C@@H]1CC2(OC3C[C@@]4(C)C5=CC[C@H]6C(C)(C)C(O[C@@H]7OC[C@@H](O)[C@H](O)[C@H]7O)CC[C@@]67C[C@@]57CC[C@]4(C)C31)OC(O)C1(C)OC21 (stereo not given in full) the results were RORgamma inh -8.0%, TDP1 inh 9.9% and VP16 counter -13.2%.
For CCC1(C)CC2(CCCN(CCC(=O)c3ccccc3)C2)CCO1 (stereo not given) the results were RORgamma inh 4.3%, TDP1 inh 5.1%, DT40 TDP1 no CPT 3.26µM*, VP16 counter 5.6% and DT40 TDP1 CPT 3.66µM*.
COc1ccc(NC(=O)CN(c2ccc(C)cc2)S(=O)(=O)c2cccc3nonc23)cc1OC was read as TDP1 inh 7.0%, DT40 TDP1 no CPT 16.4µM* and DT40 TDP1 CPT -19.3%.
For CCCS(=O)(=O)N1CCC(C(=O)NCCCN2CCC(Cc3ccccc3)CC2)CC1 the results were RORgamma inh -21.9%, TDP1 inh 6.8%, DT40 TDP1 no CPT -10.8%, VP16 counter -6.5% and DT40 TDP1 CPT -11.6%.
For COc1cc(OC)cc(C(=O)Nc2nc3ccc(S(C)(=O)=O)cc3s2)c1 the results were RORgamma inh -5.8%, TDP1 inh 1.6%, DT40 TDP1 no CPT inconclusive, VP16 counter -1.3% and DT40 TDP1 CPT -24.9%.
`Cc1cc(C)cc(N2C(N)=NC(N)=NC2c2ccccc2F)c1` (stereo not given) gave RORgamma inh 24.2%, DT40 TDP1 no CPT 0.651µM*, VP16 counter 1.8% and DT40 TDP1 CPT inconclusive.
Screening COc1ccc(OC)c(NC(=O)CSc2nc(-c3ccccc3C)nc3cc(=O)[nH]n23)c1 returned TDP1 inh 5.3%, DT40 TDP1 no CPT inconclusive and DT40 TDP1 CPT inconclusive.
`Nc1ccccc1S(=O)(=O)Nc1cccc2cccnc12` gave RORgamma inh 1.58µM*, TDP1 inh 21.3% and VP16 counter 2.24µM*.
For COc1ccccc1NC(=O)CSc1nnnn1-c1ccccc1OC the results were RORgamma inh inconclusive, TDP1 inh 2.8%, DT40 TDP1 no CPT -10.1%, VP16 counter 9.2% and DT40 TDP1 CPT -16.1%.
`COCCCNC(=O)c1cnc2sc(N3CCCCCC3)nn2c1=O` gave TDP1 inh 3.2%, DT40 TDP1 no CPT -9.9% and DT40 TDP1 CPT -8.8%.
`CCOC(=O)Nc1cccc(Nc2ccccc2)c1` gave RORgamma inh inconclusive, TDP1 inh 7.2%, DT40 TDP1 no CPT inconclusive, VP16 counter 2.7% and DT40 TDP1 CPT inconclusive.
For CCOC(=O)c1c(C)oc2nc(C)nc(NCc3ccccc3OCC)c12 the results were TDP1 inh 4.2%, DT40 TDP1 no CPT inconclusive and DT40 TDP1 CPT inconclusive.
S=C(NCc1ccccc1)NNc1nc2ccccc2[nH]1 was read as RORgamma inh 4.47µM*, TDP1 inh 4.2%, DT40 TDP1 no CPT inconclusive, VP16 counter -9.4% and DT40 TDP1 CPT inconclusive.
COc1ccc(NC(C)=O)cc1CNC(=O)COc1ccccc1C(=O)Nc1cccc(C)c1C was read as RORgamma inh inconclusive, DT40 TDP1 no CPT 4.11µM*, VP16 counter -6.2% and DT40 TDP1 CPT inconclusive.
For COc1ccc(-c2c(C#N)c(N)n(N)c(=O)c2C#N)cc1Cl the results were RORgamma inh -17.3%, TDP1 inh 5.8%, DT40 TDP1 no CPT inconclusive, VP16 counter 9.4% and DT40 TDP1 CPT 8.0%.
COc1ccc(CCNC(=O)CCCn2c(=O)c3ccccc3n(Cc3ccccc3C#N)c2=O)cc1OC was read as TDP1 inh 7.3%, DT40 TDP1 no CPT -18.1% and DT40 TDP1 CPT 1.8%.
Screening Fc1ccc(-c2cc(-c3ccccc3)nc(-n3cccn3)n2)cc1 returned RORgamma inh 1µM*, TDP1 inh 1.2%, DT40 TDP1 no CPT inconclusive, VP16 counter inconclusive and DT40 TDP1 CPT inconclusive.
`CCN(CC)P1(=O)OC(c2cc(OC)c(OC)c(OC)c2)=Nc2c1c(C)nn2-c1ccccc1` (stereo not given) gave RORgamma inh -0.7%, TDP1 inh -9.6%, DT40 TDP1 no CPT inconclusive, VP16 counter 0.5% and DT40 TDP1 CPT inconclusive.
Screening Cc1ccccc1C(=O)Nc1ccccc1C(=O)N/N=C\c1ccco1 returned RORgamma inh 10µM*, TDP1 inh 1.0%, DT40 TDP1 no CPT -8.2%, VP16 counter inconclusive and DT40 TDP1 CPT 0.4%.
For CC(C)(C)NC(=S)Nc1cccc(C(F)(F)F)c1 the results were RORgamma inh 30.8%, TDP1 inh 4.9%, DT40 TDP1 no CPT 25.9µM*, VP16 counter inconclusive and DT40 TDP1 CPT inconclusive.
